Laboratory results as given in PubChem BioAssay (NCATS).
Inconclusive results are not listed. Entries that show only a call come without a potency. Active and inactive are the calls of the source. Calls come from the whole dose curve; as a rule, active = well fitted curve in the direction sought with a large enough effect in the signal ratio, with a control signal flat (not every such curve was filed as active); inconclusive = small, poorly fitted or top-dose-only effect, or effect the other way, or a change in a side signal; inactive = no such curve, though single readings can be large or run the other way; the % refers to the signal ratio.

These compounds were tested against Androgen receptor (Homo sapiens) (UniProt P10275) (assay: qHTS assay for small molecule antagonists of androgen receptor signaling (AID 588516)). Conditions: AR-UAS-bla HEK293, beta-lactamase ratio, antagonist mode, 16 h; series mostly up to 76.8 µM.
Sequence of Androgen receptor (Homo sapiens) (P10275 whole entry, looked up): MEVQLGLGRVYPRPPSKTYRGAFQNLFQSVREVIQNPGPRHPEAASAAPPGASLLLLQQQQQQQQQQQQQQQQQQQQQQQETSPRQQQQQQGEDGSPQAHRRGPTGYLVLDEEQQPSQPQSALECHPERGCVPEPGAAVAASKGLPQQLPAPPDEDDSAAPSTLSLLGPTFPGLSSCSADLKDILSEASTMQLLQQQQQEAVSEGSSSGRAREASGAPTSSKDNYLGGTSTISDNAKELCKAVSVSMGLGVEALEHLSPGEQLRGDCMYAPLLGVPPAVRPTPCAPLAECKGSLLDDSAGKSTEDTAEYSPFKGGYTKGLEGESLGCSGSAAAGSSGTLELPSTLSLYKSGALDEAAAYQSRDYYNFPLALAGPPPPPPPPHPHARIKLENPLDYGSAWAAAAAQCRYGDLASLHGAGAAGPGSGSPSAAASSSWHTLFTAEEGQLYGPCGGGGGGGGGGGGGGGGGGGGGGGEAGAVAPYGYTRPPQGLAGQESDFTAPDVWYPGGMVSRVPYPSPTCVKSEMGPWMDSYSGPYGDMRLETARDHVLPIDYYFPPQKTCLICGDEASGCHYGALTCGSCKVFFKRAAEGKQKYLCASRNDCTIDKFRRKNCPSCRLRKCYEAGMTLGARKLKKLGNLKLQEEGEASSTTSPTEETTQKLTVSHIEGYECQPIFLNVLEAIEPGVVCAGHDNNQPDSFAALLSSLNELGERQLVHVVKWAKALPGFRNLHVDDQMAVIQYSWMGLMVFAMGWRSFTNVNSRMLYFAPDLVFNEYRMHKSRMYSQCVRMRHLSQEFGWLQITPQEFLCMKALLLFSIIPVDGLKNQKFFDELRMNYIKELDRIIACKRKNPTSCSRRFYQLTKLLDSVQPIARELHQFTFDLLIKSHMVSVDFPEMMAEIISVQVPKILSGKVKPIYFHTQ
Excerpt: NIH Chemical Genomics Center [NCGC] U.S. Environmental Protection Agency [EPA] National Institutes of Environmental Health Sciences [NIEHS] National Toxicology Program [NTP] NCGC Assay Overview Androgen receptor (AR), located at chromosome Xq11-12, is an important member of nuclear hormone receptors. AR signaling plays a critical role in AR-dependent prostate cancer and other androgen related diseases. Considerable attention has been given in the past decades to the possibility of some of environmental chemicals which may contribute the endocrine disruption. Therefore, it is important to understand the effect of environmental chemicals in AR signaling pathway.
NCGC Assay Protocol Summary Using a beta-lactamase reporter-gene under control of the AR response element, a cell-based assay [GeneBLAzer AR-UAS-bla-GripTite assay developed by Invitrogen] was used to measure AR ligands signaling. AR-UAS-bla-GripTite HEK 293 cells were used with assay medium containing 10% dialyzed FBS, 0.1 mM NEAA and 1 mM sodium pyruvate. The assay was performed in clear bottom black Greiner 1536-well plates. Library compounds were measured for their ability to inhibit the reporter gene activity. Compounds were screened in a titration series in 1536-well format. The fluorescence intensity (405 nm excitation, 460/530 nm emission) was measured using an EnVision plate reader. Data was normalized relative to R1881 (10nM, 100%), and DMSO only wells (basal, 0%). Concentration-response titration points for each compound were fitted to the Hill equation yielding concentrations of half-maximal inhibition (IC50) and maximal response (efficacy) values. qHTS protocol for AR beta-lactamase assay in antagonist mode [Step] [Parameter] [Value] [Description] 1. Reagent; 5 uL; 2000 cells/well 2. Incubation; 37 C for 5 hrs 3. Compounds; 23 nL; 0.59 nM to 92 uM 4. Controls (Cyp Ac, AR antagonist); 23 nL, dose response, 1:3 dilutions with duplicates 5. Agonist (Stimulator); 1uL; R1881 at 10nM (final) concentration 6. Incubation; 37 C for 16 hrs 7. Detection reagent; 1 uL of CCF4-dye 8. Incubation; RT for 2 hrs 9. Detection; Fluorescence; Envision plate reader
Nc1c(Cl)c(Cl)c(Cl)c(Cl)c1Cl was tested, and the Potency was “inactive”.
In the case of CC(=O)[O][Hg][c]1ccccc1, the Potency is reported as 2240 nM (active).
With C=CC(=O)NCNC(=O)C=C the Potency was “inactive”.
COC(C)(C)CCCC(C)C/C=C/C(C)=C/C(=O)OC(C)C (stereo not given) was tested, and the Potency was “inactive”.
For O=[N+]([O-])/N=C1\NCCN1Cc1ccc(Cl)nc1, the Potency was “inactive”.
In the case of Nc1cccc2c(N)cccc12, the Potency is reported as “inactive”.
c1cc2ccc3cccc4ccc(c1)c2c34 was tested, and the Potency was “inactive”.
In the case of CCO/N=C(\CC)C1=C(O)CC(c2c(C)cc(C)cc2C)CC1=O (stereo not given), the Potency is reported as “inactive”.
In the case of Nc1ccc(Cl)cc1N, the Potency is reported as “inactive”.
O=C(O)CCCOc1ccc(Cl)cc1Cl was tested, and the Potency was “inactive”.
